Measured values as given in PubChem BioAssay (NCI).
Compounds without any hit were thinned out: in the full panel of roughly 83,000, 20% have a hit.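 Single-dose data. Exposure time 48 hours. Values below 10 considered active.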 Activity calls are given as the source filed them.

Experiments:
Assay in all cases: NCI-60 one-dose screen, 48 h (100 = growth as untreated, 0 = no growth, -100 = all killed)
Conditions in all cases: 10 µM unless noted
DU-145 prostate = tested on: DU-145 prostate
K-562 leukemia = tested on: K-562 leukemia
MALME-3M melanoma = tested on: MALME-3M melanoma
MDA-MB-231 breast = tested on: MDA-MB-231 breast
RXF 393 renal = tested on: RXF 393 renal
SF-268 CNS = tested on: SF-268 CNS
SF-295 CNS = tested on: SF-295 CNS
SF-539 CNS = tested on: SF-539 CNS
UACC-257 melanoma = tested on: UACC-257 melanoma
M14 melanoma = tested on: M14 melanoma

Measured: growth

Cc1ccc(-c2nc(Nc3ccccc3S(N)(=O)=O)c3ccccc3n2)cc1
active: SF-539 CNS -11.9%
inactive: DU-145 prostate 77.6% | K-562 leukemia 46.1% | MALME-3M melanoma 97.7% | MDA-MB-231 breast 21.6% | RXF 393 renal 51.1% | SF-268 CNS 70.1% | SF-295 CNS 94.4% | UACC-257 melanoma 106% | M14 melanoma 90.3%

CN(C)c1nc(NCCNS(=O)(=O)c2ccc(C3=Nc4c(N)nc(N)nc4NC(c4ccc(Cl)cc4)C3)cc2)nc(Nc2ccc(F)cc2)n1 (stereo not given)
active: SF-539 CNS -51.1%
inactive: DU-145 prostate 64% | K-562 leukemia 11.8% | MALME-3M melanoma 14.6% | MDA-MB-231 breast 11.2% | RXF 393 renal 20.1% | SF-268 CNS 43.7% | SF-295 CNS 48.5% | UACC-257 melanoma 42.6% | M14 melanoma 11.6%

NS(=O)(=O)c1ccc(N=Nc2c(O)n(CC(=O)Nc3ccccc3)c3ccccc23)cc1
inactive: DU-145 prostate 21.2% | K-562 leukemia 14.7% | MALME-3M melanoma 20.7% | RXF 393 renal 48.9% | SF-268 CNS 75.3% | SF-295 CNS 13.3% | UACC-257 melanoma 61.5% | M14 melanoma 11.2%
active: MDA-MB-231 breast -9.74% | SF-539 CNS -27.2%

O=C(Nc1cccc(-n2cnc3cc(-c4ccc(O)cc4)ccc32)c1)C1CC1
active: SF-295 CNS 6.04% | SF-539 CNS -6.53%
inactive: DU-145 prostate 28.5% | K-562 leukemia 12.2% | MALME-3M melanoma 46.3% | MDA-MB-231 breast 32.3% | RXF 393 renal 14.1% | SF-268 CNS 34.9% | UACC-257 melanoma 73.3% | M14 melanoma 40.5%

CCOC(=O)C(N=Nc1ccc(S(=O)(=O)N=C(N)N)cc1)C(C)=O (stereo not given)
inactive: DU-145 prostate 111% | K-562 leukemia 94.1% | MALME-3M melanoma 129% | MDA-MB-231 breast 107% | RXF 393 renal 105% | SF-268 CNS 101% | SF-295 CNS 125% | SF-539 CNS 104% | UACC-257 melanoma 126% | M14 melanoma 124%

O=C(COc1ccc(NC(=O)Nc2ccc(Cl)c(Cl)c2)cc1)N=Nc1c(O)[nH]c2ccc([N+](=O)[O-])cc12
active: SF-539 CNS 1.4%
inactive: DU-145 prostate 64.8% | K-562 leukemia 25.1% | MALME-3M melanoma 77.9% | MDA-MB-231 breast 37% | RXF 393 renal 75.4% | SF-268 CNS 84.3% | SF-295 CNS 53.1% | UACC-257 melanoma 67.6% | M14 melanoma 34.4%

CCOP(=O)(OCCCl)c1nc(-c2ccc(C)cc2)oc1NCc1ccccc1 (stereo not given)
inactive: DU-145 prostate 96% | K-562 leukemia 50.3% | MALME-3M melanoma 102% | MDA-MB-231 breast 65.1% | RXF 393 renal 84.4% | SF-268 CNS 73.7% | SF-295 CNS 79.9% | SF-539 CNS 87.2% | UACC-257 melanoma 92.6% | M14 melanoma 86.3%

COc1c(F)ccc(C(=O)Nc2ccc3nc(NC(=O)C4CCCN(S(=O)(=O)c5ccc(Cl)cc5)C4)sc3c2)c1F (stereo not given)
active: RXF 393 renal 8.75%
inactive: DU-145 prostate 93.4% | K-562 leukemia 59.2% | MALME-3M melanoma 90.5% | MDA-MB-231 breast 81.1% | SF-268 CNS 77.4% | SF-295 CNS 63.6% | SF-539 CNS 66.8% | UACC-257 melanoma 82.4% | M14 melanoma 75.6%

CC(C)CSc1nc(NCCc2c[nH]c3ccccc23)c(C#N)c(-c2ccccc2)n1
inactive: DU-145 prostate 66.8% | K-562 leukemia 20.5% | MALME-3M melanoma 91.8% | MDA-MB-231 breast 38.3% | RXF 393 renal 32.5% | SF-268 CNS 67.4% | SF-295 CNS 68.7% | SF-539 CNS 62.5% | UACC-257 melanoma 97.4% | M14 melanoma 74.5%

CC12CC[C@@H]3[C@]4(C)COC(c5cn[nH]c5-c5ccc(Cl)cc5)O[C@@H]4CC[C@@]3(C)[C@@H]1CC(C1=CCOC1=O)O2 (stereo not given in full)
active: RXF 393 renal 5.04%
inactive: DU-145 prostate 61.6% | K-562 leukemia 24.9% | MALME-3M melanoma 58% | MDA-MB-231 breast 52.1% | SF-268 CNS 60.3% | SF-295 CNS 43.8% | SF-539 CNS 51.2% | UACC-257 melanoma 46.7% | M14 melanoma 30.9%

Cc1cccc(NC(=O)[C@]23CCC(C)(C)CC2C2=CCC4[C@@]5(C)C[C@@H](O)[C@H](O)[C@@](C)(CO)C5CC[C@@]4(C)[C@]2(C)CC3)c1 (stereo not given in full)
active: MDA-MB-231 breast -19.1% | RXF 393 renal -49% | SF-295 CNS 4.56% | SF-539 CNS -2.33%
inactive: DU-145 prostate 32.2% | K-562 leukemia 15.5% | MALME-3M melanoma 28.3% | SF-268 CNS 41% | UACC-257 melanoma 39.8% | M14 melanoma 36.1%

C=CC(=O)Nc1ccc(C)c(Oc2ccc(Cl)cc2)c1
inactive: DU-145 prostate 68.6% | K-562 leukemia 53.2% | MALME-3M melanoma 73.8% | MDA-MB-231 breast 44.1% | RXF 393 renal 38.5% | SF-268 CNS 57.1% | SF-295 CNS 58% | SF-539 CNS 30.2% | UACC-257 melanoma 66.6% | M14 melanoma 72.3%

Cc1sc2c(c1C)C(c1ccc(Cl)cc1)=N[C@@H](CC(=O)NCCCCCNC(=O)COc1ccc(C3CCC(=O)NC3=O)cc1)c1nnc(C)n1-2 (stereo not given in full)
inactive: DU-145 prostate 88.5% | K-562 leukemia 28.4% | MALME-3M melanoma 13% | RXF 393 renal 45.3% | SF-268 CNS 65.4% | SF-539 CNS 23.1% | UACC-257 melanoma 49.3% | M14 melanoma 17.6%
active: MDA-MB-231 breast 5.01% | SF-295 CNS 9.91%

C=C1CCC2C3(C)COC(c4ccccc4)OC3CCC2(C)C1CC(Sc1ccccc1)C1=CCOC1=O (stereo not given)
inactive: DU-145 prostate 70.6% | MALME-3M melanoma 92.8% | MDA-MB-231 breast 62.5% | RXF 393 renal 72.7% | SF-268 CNS 83.3% | SF-295 CNS 62.7% | SF-539 CNS 17.7% | UACC-257 melanoma 63.8% | M14 melanoma 53.7%
active: K-562 leukemia 7.88%

CCCCCCCCc1ccc(S(=O)(=O)Nc2ccc(CC)cc2C(=O)O)cc1
inactive: DU-145 prostate 105% | K-562 leukemia 83% | MALME-3M melanoma 98.2% | MDA-MB-231 breast 102% | RXF 393 renal 109% | SF-268 CNS 97.4% | SF-295 CNS 81.2% | SF-539 CNS 101% | UACC-257 melanoma 91.1% | M14 melanoma 99.1%

CCN(CC)c1ccc(/C=N/Nc2nc(-c3ccc(Br)cc3)cs2)c(O)c1
inactive: DU-145 prostate 91.7% | MALME-3M melanoma 53.4% | MDA-MB-231 breast 95.9% | RXF 393 renal 64.9% | SF-268 CNS 99.7% | SF-295 CNS 91.5% | SF-539 CNS 52.3% | UACC-257 melanoma 91.7% | M14 melanoma 54.5%
active: K-562 leukemia 4.62%

CC(=O)/C=C/c1cccc2c1C(=O)NC(C)(c1cc3cc(Br)ccc3oc1=O)N2 (stereo not given)
active: K-562 leukemia 0.91% | RXF 393 renal -12.9%
inactive: DU-145 prostate 19.1% | MALME-3M melanoma 31.3% | MDA-MB-231 breast 18% | SF-268 CNS 56.1% | SF-295 CNS 39% | SF-539 CNS 19.2% | UACC-257 melanoma 27.2% | M14 melanoma 31.4%

O=C1c2c(c3c4cc(F)ccc4oc3c3[nH]c4ccc(Br)cc4c23)C(=O)N1O
active: MALME-3M melanoma 7.44% | SF-268 CNS 2.64% | SF-539 CNS -10.9%
inactive: DU-145 prostate 24.6% | K-562 leukemia 40.3% | MDA-MB-231 breast 66.4% | RXF 393 renal 29.2% | SF-295 CNS 20% | UACC-257 melanoma 88.5% | M14 melanoma 14.3%

Cn1cc(-c2cc(N)n3nc(-c4cn(C)c5ccccc45)cc3n2)c2cc(Cl)ccc21
active: K-562 leukemia 1.57% | MALME-3M melanoma -77% | MDA-MB-231 breast -45.4% | RXF 393 renal -73.7% | SF-268 CNS -46.4% | SF-295 CNS -53.8% | SF-539 CNS -69.3% | UACC-257 melanoma -59.9% | M14 melanoma -78.3%
inactive: DU-145 prostate 22%

CC(C)Sc1nc(NCCc2c[nH]c3ccccc23)c(C#N)c(-c2ccccc2)n1
inactive: DU-145 prostate 42.5% | MALME-3M melanoma 55.8% | SF-268 CNS 45% | SF-539 CNS 40.8% | UACC-257 melanoma 86.4% | M14 melanoma 42.7%
active: K-562 leukemia 8.87% | MDA-MB-231 breast -17.3% | RXF 393 renal -27.6% | SF-295 CNS -14.3%

C=C1CC[C@@H]2[C@]3(C)COC(c4cn[nH]c4-c4ccc(F)cc4)O[C@@H]3CC[C@@]2(C)[C@@H]1C/C=C1/C(=O)OCC1O (stereo not given in full)
active: DU-145 prostate -23% | K-562 leukemia -24.2% | MALME-3M melanoma -44.7% | MDA-MB-231 breast -40.5% | RXF 393 renal -86% | SF-295 CNS -26.8% | SF-539 CNS -83.2% | UACC-257 melanoma -44.6% | M14 melanoma -63.4%
inactive: SF-268 CNS 16.9%

O=C(CSc1nc2ccccc2c(=O)[nH]1)NCCN1CCCCC1
inactive: DU-145 prostate 106% | K-562 leukemia 98.9% | MALME-3M melanoma 97.3% | MDA-MB-231 breast 100% | RXF 393 renal 115% | SF-268 CNS 92.9% | SF-295 CNS 103% | SF-539 CNS 91% | UACC-257 melanoma 97.3% | M14 melanoma 94.4%
